# Bioassay records from PubChem.
# E coli Lon inh: inhibits E. coli Lon protease | purified E. coli Lon protease, fluorescence polarization | 360,000 compounds, 0.42% hits | P0A9M0 | inhibition, % at 7.94 µM; in the data active = inhibition above about 13%, passing the limit was not always enough;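 also: 0% = enzyme with probe and DMSO and 100% = no enzyme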
# GLD-1 TGE inh: GLD-1-TGE RNA interaction inhibition (C. elegans). Q17339. purified GLD-1 + fluorescein TGE RNA, fluorescence polarization. inhibition, % at 5.96 µM. 320,000 compounds, 0.44% hits. AID 2280;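 active = percent inhibition above a per-plate cutoff, the plate mean of test compounds plus 3 SD, cut at about 30% in these data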;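 also: 0% = DMSO wells with GLD-1 and probe and 100% = wells lacking GLD-1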
# Bcl-xL primary: inhibitors of human Bcl-xL. GST-Bcl-xL / FITC-Bim BH3 peptide fluorescence polarization. inhibition, % at 10.9 µM. 320,000 compounds, 0.7% hits. AID 2129;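 active = inhibition above the mean of all tested compounds plus 3 SD, cutoff set per campaign, cut at about 30% in these data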;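 also: 0% = DMSO wells and 100% = unlabeled Bim-BH3 peptide competitor; inhibitors lower millipolarization by displacing the labeled peptide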
# MEX-5 binding: C. elegans MEX-5 TCR-2 RNA binding activity. 300,000 compounds, 0.38% hits. MEX-5/FITC-TCR2 RNA binding, fluorescence polarization; stronger effect = lower value. activity score (negative = inhibition of binding), % at 10 µM. AID 1832. Q9XUB2;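 active = inhibition past about -25% in most replicates, and total fluorescence under double the plate's negative control median, limit read from the data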;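 also: 0% = DMSO and -100% = 5 µM competing unlabeled TCR2 RNA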
# Target sequence (Q9XUB2 whole entry, looked up): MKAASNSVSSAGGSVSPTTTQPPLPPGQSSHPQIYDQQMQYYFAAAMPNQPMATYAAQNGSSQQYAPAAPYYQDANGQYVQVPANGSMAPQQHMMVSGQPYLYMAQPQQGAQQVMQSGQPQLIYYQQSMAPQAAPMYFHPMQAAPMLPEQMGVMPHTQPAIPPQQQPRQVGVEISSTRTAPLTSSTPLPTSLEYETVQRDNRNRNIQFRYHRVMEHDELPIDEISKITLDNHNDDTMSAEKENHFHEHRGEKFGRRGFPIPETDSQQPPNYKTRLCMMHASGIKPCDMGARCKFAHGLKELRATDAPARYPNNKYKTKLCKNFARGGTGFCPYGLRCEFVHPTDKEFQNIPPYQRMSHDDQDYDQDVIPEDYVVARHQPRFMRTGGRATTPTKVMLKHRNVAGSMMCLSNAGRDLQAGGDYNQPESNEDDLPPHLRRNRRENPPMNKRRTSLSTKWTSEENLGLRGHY
# MCL1-BIM inh: inhibitors of human MCL1 binding to BIM-BH3 peptide; inhibition, % at 10.9 µM; Q07820; AID 2057; 320,000 compounds, 0.68% hits; GST-MCL1 / FITC-Bim-BH3 fluorescence polarization;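 active = inhibition above the mean inhibition of all tested compounds plus 3 SD, set per campaign, cut at about 40% in these data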;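 also: 0% = DMSO wells and 100% = unlabeled Bim-BH3 peptide control; higher means more loss of mP so more displacement of Bim peptide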
# EBV gp42 block: EBV gp42 inhibition; Q1HVG2; Fluorescence polarization binding assay, mP read-out; 220,000 compounds, 0.42% hits; inhibition, % (tested at 21.74 µM); in the data active = inhibition above about 50%
# Bcl-xL conf: Bcl-xL (human) inhibition, MCL1 counter-screen confirmation; GST-Bcl-xL / FITC-Bim BH3 peptide FP binding; 1,700 compounds, 54% hits; inhibition, % at 10.9 µM; shares compounds with MCL1-BIM inh;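 active = inhibition above a cutoff equal to the mean inhibition of all tested compounds plus 3 SD, cut at about 30% in these data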;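 also: 0% = DMSO wells and 100% = unlabeled Bim BH3 control peptide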
# MCL1 BIM confirm: confirmation of human MCL1 and BIM-BH3 interaction inhibitors; shares compounds with MCL1-BIM inh; GST-MCL1 / FITC-Bim-BH3 fluorescence polarization; inhibition, % at 10.9 µM; 1,700 compounds, 61% hits;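 active = inhibition above the average of all tested compounds plus 3 SD, cut at about 40% in these data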;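 also: 0% = DMSO wells and 100% = unlabeled Bim-BH3 control peptide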
# Numbers without * were called inactive; ? = inconclusive; . = no result given. The list is not random: actives were taken first. Their share in the collection is about 1.5%.
SMILES,E coli Lon inh,GLD-1 TGE inh,Bcl-xL primary,MEX-5 binding,MCL1-BIM inh,EBV gp42 block,Bcl-xL conf,MCL1 BIM confirm
CCc1ccc(OCC(=O)NNC(=S)NC(=O)C2CCCCC2)c(Br)c1,-1,-3,4,2,5,.,.,.
CC1(C)CC(=O)C2=C(C1)OC(N)=C(C#N)C2c1ccccc1[N+](=O)[O-] (centres undefined),22,119*,165*,-80*,186*,15,93*,114*
O=C(Nc1ccccc1O)c1cccc(S(=O)(=O)Nc2ccccc2O)c1,5,0,8,?,4,.,.,.
O=C(NN1C(=O)/C(=C/C=C/c2ccco2)SC1=S)c1ccncc1,-10,4,46*,-15,80*,-9,30*,45*
Nc1cc(Oc2ccc(F)cc2F)cc([N+](=O)[O-])c1,4,-4,-2,1,-4,-2,.,.
CCc1n[nH]c(=S)n1/N=C/c1cc(OC)cc([N+](=O)[O-])c1O,1,4,5,-7,60*,-7,16,68*
Cc1ccc(Sc2cc(C(=O)NCCCN(C)C)c3ccccc3n2)cc1,12,69*,78*,1,86*,.,6,2
CCC(=O)OC1(C)C(=O)C=C2C=C(C3CC3)OC=C2C1=O (centres undefined),15,39*,59*,-14,63*,.,25,31
Cc1ncc(C(O)c2ccc(N(C)C)cc2)n1Cc1ccccc1 (centres undefined),-1,.,.,.,.,.,.,.
Cc1ccc2oc(=O)c(/C=C(\O)CC(C)C)nc2c1,-14,9,2,?,0,-14,.,.
C=CCNC(=O)C(C#N)c1nc2ccccc2nc1N1CCCCCC1 (centres undefined),13,57*,74*,-9,71*,40,32*,32
COc1ccc(C(=O)OCC(=O)Nc2ncc([N+](=O)[O-])s2)cc1OC,-12,-2,23,.,74*,.,28,58*
COc1nc(C)cc(C)c1S(=O)(=O)c1ccc(Cl)cc1,1,-1,-4,-2,-11,.,.,.
O=C1c2cccc(O)c2C(=O)c2c(O)cccc21,.,92*,119*,-5,158*,26,81*,97*
CC(C)C(C(=O)O)N1C(=O)/C(=C/C=C/c2ccco2)SC1=S (centres undefined),-1,6,71*,-35*,95*,6,32*,37
COc1cc(CNC2CCCC2)cc(Br)c1OCC(=O)Nc1ccccc1C,2,6,4,2,4,-8,.,.
CCN(CC)S(=O)(=O)c1ccc(N2CCCC2)c(NS(=O)(=O)c2ccccc2)c1,4,14,13,-2,9,-9,.,.
CC(C)(C)N(Cc1ccccc1)C(=O)COC(=O)C1CC(=O)N(Cc2ccccc2)C1 (centres undefined),-8,.,.,.,.,.,.,.
CSCC(C)N1CCC(n2nccc2NC(=O)CCCc2ccccc2)CC1 (centres undefined),3,45*,99*,-64*,108*,.,99*,119*
Cc1c(O)c(=O)n(-c2ccccc2)n1C,-11,3,2,.,7,.,.,.
Cc1ccc(NC(=O)CCC(=O)NNC(=O)COc2ccc([N+](=O)[O-])cc2)c(C)c1,-4,.,.,.,.,.,.,.
CC(C)(C)OC(=O)N1CCC[C@@H]1C(=O)N1CCC[C@@H]1C(=O)NCc1ccccc1Cl,-5,.,.,.,.,.,.,.
COc1ccc(NS(=O)(=O)c2cccs2)cn1,8,3,10,0,9,-5,.,.
CCOC(=O)N1CC=C2C(C#N)=C(N)C(C#N)(C#N)[C@H](c3ccc(OCC)c(OCC)c3)[C@H]2C1,-1,9,9,-9,3,-22,.,.
CN(CCC#N)C(=O)COC(=O)c1c2c(nc3ccccc13)/C(=C/c1ccco1)CC2,-11,-23,44*,-24,67*,95*,40*,48*
O=C(c1ccc(Cl)cc1)[C@@H]1[C@@H]2C(=O)N(c3ccccc3)C(=O)[C@@H]2C2c3ccccc3C=NN21 (some centres undefined),-24,8,20,1,11,-26,.,.
Nc1ncnc2c1nc(SCCO)n2Cc1ccccc1,0,6,3,0,3,-5,.,.
